Experiment in all cases: NCI-60 one-dose screen, 48 h (100 = growth as untreated, 0 = no growth, -100 = all killed)
The subject of one experiment is HCT-15 colon. As to conditions: 10 µM unless noted.
In the next experiment the test system is HT29 colon. As to conditions: 10 µM unless noted.
For another experiment, the system named is SNB-75 CNS. As to conditions: 10 µM unless noted.
The subject of the next experiment is SNB-19 CNS. As to conditions: 10 µM unless noted.
A further experiment deals with U251 CNS. As to conditions: 10 µM unless noted.
The subject of another experiment is PC-3 prostate. As to conditions: 10 µM unless noted.
Another experiment has as its system SK-MEL-5 melanoma. As to conditions: 10 µM unless noted.
The test system of a further experiment is UACC-62 melanoma. As to conditions: 10 µM unless noted.
The test system of the next experiment is LOX IMVI melanoma. As to conditions: 10 µM unless noted.
Another experiment relates to SK-MEL-28 melanoma. As to conditions: 10 µM unless noted.
For a further experiment, the system named is SK-MEL-2 melanoma. As to conditions: 10 µM unless noted.
For a further experiment, the system named is SN12C renal. As to conditions: 10 µM unless noted.
The test system of another experiment is UO-31 renal. As to conditions: 10 µM unless noted.
Another experiment deals with TK-10 renal. As to conditions: 10 µM unless noted.
The next experiment concerns ACHN renal. As to conditions: 10 µM unless noted.
The test system of the next experiment is CAKI-1 renal. As to conditions: 10 µM unless noted.
The next experiment deals with A498 renal. As to conditions: 10 µM unless noted.
The next experiment relates to MOLT-4 leukemia. As to conditions: 10 µM unless noted.
In a further experiment the test system is CCRF-CEM leukemia. As to conditions: 10 µM.
The next experiment concerns EKVX NSCLC. As to conditions: 10 µM.

The panel holds about 83,000 compounds, 20% with a hit somewhere; the sample as a whole holds those more often.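 Note: values are percent growth. 100 is the growth of untreated cells, values between 100 and 0 indicate rising inhibition; between -100 and 0 indicates cell death.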 Unmarked numbers belong to inactive results. Activity calls are given as the source filed them. How the source made its calls: active means growth percent below 10; inactive means the rest.

Data on 9 compounds can be found in PubChem BioAssay (NCI).

In the case of `COc1ccc(Nc2c3ccccc3nc3ccccc23)cc1`, the growth in the experiment on HCT-15 colon was 25.2%; in the experiment with HT29 colon it was 8.49% (active); in the experiment on SNB-75 CNS, 16.2%; in the experiment with SNB-19 CNS, 53.2%; with U251 CNS it was 16.1%; with PC-3 prostate, 32.6%. Also, the growth in the experiment on SK-MEL-5 melanoma is 24.8%; with UACC-62 melanoma, 47.6%; with LOX IMVI melanoma, 21.3%; with SK-MEL-28 melanoma, 49.7%; with SK-MEL-2 melanoma, 54.5%; in the experiment with SN12C renal it was 30.1%. Also, the growth was 7.72% (active) in the experiment with UO-31 renal; 51.8% in the experiment on TK-10 renal; -11% (active) in the experiment with ACHN renal; 10.2% in the experiment with CAKI-1 renal; 42.1% with A498 renal; -9.93% (active) in the experiment with MOLT-4 leukemia.
Turning to `CCCCCCN(CCCCCC)CCC(=O)Nc1ccc(S(=O)(=O)c2ccc(NC(=O)CCN(CCCCCC)CCCCCC)cc2)cc1`, the growth with HCT-15 colon was 72.9%; with HT29 colon, 29.9%; in the experiment on SNB-75 CNS, 71.3%; in the experiment on SNB-19 CNS, 88%; in the experiment with U251 CNS, 88.4%; in the experiment with PC-3 prostate, 76.6%. The growth in the experiment on SK-MEL-5 melanoma was 90%; with UACC-62 melanoma, 91.3%; with LOX IMVI melanoma it was 76.5%; in the experiment with SK-MEL-28 melanoma, 91.9%; with SK-MEL-2 melanoma, 122%; in the experiment on SN12C renal, 81.4%. The growth in the experiment on UO-31 renal was 52.3%; in the experiment on TK-10 renal, 109%; in the experiment with ACHN renal, 88.3%; in the experiment on CAKI-1 renal it was 86.6%; in the experiment on CCRF-CEM leukemia, 51.3%; with MOLT-4 leukemia it was 59.1%.
On to `CCN(CC)CCCC(C)Nc1c(C)cnc2cc(Cl)c(C)cc12` (stereo not drawn), for which the growth with HCT-15 colon is 86.8%; in the experiment with HT29 colon, 40%; in the experiment on SNB-75 CNS it was 95.5%; with SNB-19 CNS it was 99.9%; with U251 CNS, 84.7%; with PC-3 prostate it was 87.8%. Besides, the growth with SK-MEL-5 melanoma was 90.2%; with UACC-62 melanoma it was 109%; with LOX IMVI melanoma it was 81.2%; in the experiment on SK-MEL-28 melanoma it was 85.4%; in the experiment on SK-MEL-2 melanoma it was 117%; in the experiment on SN12C renal, 94.5%. Also, the growth was 66.8% with UO-31 renal; 90.5% in the experiment with TK-10 renal; 94% in the experiment with ACHN renal; 80.6% in the experiment with CAKI-1 renal; 83.2% in the experiment on A498 renal; 62.2% in the experiment with CCRF-CEM leukemia. The growth in the experiment on MOLT-4 leukemia is 62.7%.
Turning to `O=C1C(=O)c2ccccc2C(O)=C1CCCc1ccc(Oc2ccccc2)cc1`, the growth in the experiment on HCT-15 colon was 74.1%; in the experiment with HT29 colon it was 113%; with SNB-75 CNS, 71.2%; with SNB-19 CNS it was 62%; in the experiment on U251 CNS, 36.1%; in the experiment on PC-3 prostate, 37.5%. Besides, the growth in the experiment with SK-MEL-5 melanoma is 55.1%; with UACC-62 melanoma it was 36.5%; in the experiment with LOX IMVI melanoma, 38.9%; with SK-MEL-28 melanoma it was 74.8%; with SK-MEL-2 melanoma it was 72.5%; with SN12C renal, 77.8%. Further, the growth in the experiment with UO-31 renal is 43.5%; with TK-10 renal it was 90.7%; in the experiment on ACHN renal, 59.4%; in the experiment with CAKI-1 renal, 43.3%; with A498 renal, 66.1%; with CCRF-CEM leukemia it was 32.1%. For the same compound, the growth with MOLT-4 leukemia was 50.3%.
`CCC(C)CC(N)O` (stereo not drawn): the growth in the experiment with HCT-15 colon was 103%; in the experiment with HT29 colon, 111%; with SNB-75 CNS, 106%; in the experiment on SNB-19 CNS it was 106%; in the experiment with U251 CNS, 106%; in the experiment on PC-3 prostate, 111%. In addition, the growth with SK-MEL-5 melanoma is 99.9%; in the experiment on UACC-62 melanoma, 104%; in the experiment with LOX IMVI melanoma, 110%; with SK-MEL-28 melanoma, 102%; in the experiment with SK-MEL-2 melanoma, 128%; in the experiment with SN12C renal, 109%. The growth in the experiment with UO-31 renal was 101%; in the experiment on TK-10 renal, 99%; in the experiment on ACHN renal, 106%; in the experiment with CAKI-1 renal, 110%; with A498 renal it was 109%; in the experiment with CCRF-CEM leukemia, 115%. The growth in the experiment on MOLT-4 leukemia is 106%.
Regarding `CCN(CC)C(=O)C1(C)CCCC2(C)c3cc(OC(C)=O)ccc3CCC12` (stereo not drawn), the growth in the experiment on HCT-15 colon was 87%; with HT29 colon, 82.9%; with SNB-75 CNS it was 80.9%; in the experiment with SNB-19 CNS, 96.5%; with U251 CNS it was 81.5%; with PC-3 prostate, 76.2%. Moreover, the growth in the experiment on SK-MEL-5 melanoma was 67.6%; with UACC-62 melanoma, 73.1%; in the experiment with LOX IMVI melanoma it was 101%; with SK-MEL-28 melanoma, 88.5%; with SK-MEL-2 melanoma, 80.3%; with SN12C renal it was 91.7%. Besides, the growth with UO-31 renal was 54.4%; in the experiment on TK-10 renal, 78.1%; in the experiment on ACHN renal, 80.7%; in the experiment with CAKI-1 renal, 76.8%; in the experiment on A498 renal, 83.9%; in the experiment with MOLT-4 leukemia, 64.1%.
For `Cc1[nH]n(C(=S)Nc2nc3cc(Cl)c(F)cc3s2)c(=O)c1N=Nc1ccc(F)c(Cl)c1`, the growth in the experiment with HCT-15 colon was 101%; in the experiment with HT29 colon, 112%; in the experiment on SNB-75 CNS, 86%; with SNB-19 CNS, 89.7%; in the experiment on U251 CNS it was 95.9%; in the experiment on PC-3 prostate, 98.1%. Besides, the growth was 93.1% with SK-MEL-5 melanoma; 92.8% with UACC-62 melanoma; 99% in the experiment with LOX IMVI melanoma; 106% with SK-MEL-28 melanoma; 80.1% with EKVX NSCLC; 100% in the experiment with SN12C renal. The growth is 129% in the experiment with TK-10 renal; 104% with ACHN renal; 65.8% in the experiment with A498 renal; 19.3% in the experiment on CCRF-CEM leukemia; -16.5% (active) in the experiment on MOLT-4 leukemia.
In the case of `Cc1ccccc1-n1c(C)nc2cc(NC(=O)c3ccc(Cl)cc3)ccc2c1=O`, the growth in the experiment on HCT-15 colon was 63.7%; in the experiment with HT29 colon it was 62.9%; with SNB-75 CNS, 103%; in the experiment with SNB-19 CNS it was 75.9%; with U251 CNS it was 77.6%; in the experiment with PC-3 prostate it was 61.2%. Moreover, the growth with SK-MEL-5 melanoma was 0.858% (active); in the experiment with UACC-62 melanoma, 42.2%; in the experiment on LOX IMVI melanoma, 69.4%; in the experiment on SK-MEL-28 melanoma, 79.5%; in the experiment with EKVX NSCLC, 51.5%; in the experiment with UO-31 renal it was 77.8%. Also, the growth in the experiment on ACHN renal was 48.1%; in the experiment on CAKI-1 renal it was 58.8%; in the experiment with A498 renal, 60.6%; in the experiment on CCRF-CEM leukemia, 52.7%; in the experiment on MOLT-4 leukemia, 71.7%.
In the case of `COC(=O)C(Cc1cnc[nH]1)N1CC(=O)N2[C@@H](c3ccccc3)SC[C@H]2C1=O` (stereo partly drawn), the growth in the experiment with HCT-15 colon was 107%; in the experiment with HT29 colon, 104%; with SNB-75 CNS, 120%; in the experiment with SNB-19 CNS, 106%; in the experiment on U251 CNS, 95.2%; in the experiment on PC-3 prostate, 97.4%. The growth in the experiment on SK-MEL-5 melanoma is 131%; with UACC-62 melanoma it was 106%; in the experiment on LOX IMVI melanoma, 97.7%; in the experiment on SK-MEL-28 melanoma, 117%; in the experiment on EKVX NSCLC, 101%; in the experiment on SN12C renal it was 107%. Also, the growth was 88.4% in the experiment with UO-31 renal; 106% with ACHN renal; 94.1% with CAKI-1 renal; 95.9% with A498 renal; 99.6% with CCRF-CEM leukemia; 99.7% in the experiment on MOLT-4 leukemia.
